One experiment deals with Albumin (Bos taurus) (UniProt P02769). Briefly: bovine serum albumin binders on microarray, profiling panel, artefact control for SMM control protein annotation, biochemical, small-molecule microarray, Alexa647 label, 635/667 nm fluorescence (AID 1118).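 Further: score merges 667 nm emission intensity and signal-to-noise per printed compound spot.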 The conditions noted are these: BSA-A647 binding, fluorescence 635 nm, higher = more signal.
A short description of experiment [1]: small-molecule microarray binders of probe aXIP, primary screen, biochemical, NeuroSMM set, 635/667 nm fluorescence (AID 1119).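 Further: probe is the protein aXip251-270 applied at 1 µg/mL to compound-printed slides; binding of probe to printed compounds measured as 667 nm fluorescence plus signal to noise.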 The conditions noted are these: higher = more signal, called active from +8 up or from −8 down.
The nature of experiment [2]: small-molecule binders of probe aNOTCH3, primary screen, biochemical, small-molecule microarray, 635/667 nm fluorescence (AID 1120).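 Further: probe is a biotin-tagged antibody raised against NOTCH3 rather than NOTCH3 protein; score merges spot fluorescence near 667 nm with spot signal to noise.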 The conditions noted are these: higher = more signal.
The nature of experiment [3]: small-molecule binders of probe aNOTCH2, primary screen, biochemical, small-molecule microarray, 635/667 nm fluorescence (AID 1121).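 Further: score merges feature fluorescence read at 667 nm with its signal to noise.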 The conditions noted are these: higher = more signal.
For experiment [4], the target named is Carbonic anhydrase 2 (Homo sapiens) (UniProt P00918). Briefly: CAII small-molecule binders, profiling panel, biochemical, small-molecule microarray, Alexa647-labelled CAII (AID 1122). The conditions noted are these: CAII-A647 binding fluorescence, higher = more signal.
The nature of experiment [5]: COS7 lysate on small-molecule microarray, probe aHis, 635 nm (AID 1123).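 Further: z-score combines 667nm fluorescence intensity with signal-to-noise per printed compound spot.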 The conditions noted are these: COS7 cell lysate, fluorescence, higher = more signal.
A short description of experiment [6]: compound binding in COS7 lysate, probe aLAP1, primary screen, cell lysate, small-molecule microarray (AID 1124).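 Further: lysate comes from COS7 cells expressing LAP1 and is applied at 0.3 µg/mL; score merges spot fluorescence near 667 nm with signal-to-noise over triplicate slides.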 The conditions noted are these: probe aLAP1, fluorescence, higher = more signal.
In another experiment the test system is Sam68 (KHDRBS1). In words: Sam68 small-molecule binders, primary screen, biochemical, small-molecule microarray, 635 nm fluorescence (AID 1125).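 Further: score merges 667 nm channel intensity with signal to noise over triplicate slides.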 The conditions noted are these: small-molecule microarray binding, higher = more signal.
The test system of experiment [7] is Chordin-like protein 2 (CHRDL2). In words: CHRDL2 small-molecule binders, primary screen, biochemical, small-molecule microarray, 635 nm fluorescence (AID 1126).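 Further: printed compound slides probed with Chrdl2 protein at 4 µg/mL for 1 h at 4 C; score merges 667 nm emission intensity with signal to noise over three replicate slides.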 The conditions noted are these: small-molecule microarray binding, fluorescence 635 nm; higher = more signal.
The target in experiment [8] is Concanavalin-A (Canavalia ensiformis) (UniProt P02866). Briefly: ConA small-molecule binders, primary screen, artefact control for SMM control protein annotation, biochemical, small-molecule microarray, Alexa647 label, 635 nm (AID 1127).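 Further: z combines 667 nm emission intensity with signal-to-noise across three replicate slides.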 The conditions noted are these: ConA-A647 binding fluorescence, higher = more signal.
Concanavalin-A (Canavalia ensiformis), sequence (P02866 whole entry, looked up): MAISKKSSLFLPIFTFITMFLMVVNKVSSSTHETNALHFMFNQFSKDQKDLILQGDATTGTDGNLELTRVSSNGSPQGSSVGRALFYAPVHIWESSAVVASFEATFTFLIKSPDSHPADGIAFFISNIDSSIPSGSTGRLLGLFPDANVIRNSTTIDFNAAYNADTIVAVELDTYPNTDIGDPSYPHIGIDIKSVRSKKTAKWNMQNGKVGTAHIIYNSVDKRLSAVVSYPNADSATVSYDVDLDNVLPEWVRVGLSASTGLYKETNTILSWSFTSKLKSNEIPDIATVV
The nature of experiment [9]: anti-His antibody binders, primary screen, artefact control for SMM control protein annotation, biochemical, small-molecule microarray, 635 nm fluorescence (AID 1128).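 Further: score merges feature fluorescence with signal-to-noise for each printed compound spot.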 The conditions noted are these: anti-His Alexa647 antibody binding, higher = more signal.
For experiment [10], the system named is Human papillomavirus type 1a E7 protein (residues 1-88). In words: HPV1a E7 small-molecule binders, primary screen, biochemical, small-molecule microarray, residues 1-88, 635 nm (AID 1129). The conditions noted are these: small-molecule microarray binding, fluorescence 635 nm; higher = more signal.
Experiment [11] has as its target Focal adhesion kinase 1 (Homo sapiens) (UniProt Q05397). Briefly: small-molecule microarray binders of FAK, primary screen, biochemical, 635/667 nm fluorescence, BSA, DTT (AID 1130).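 Further: composite of spot emission at 667 nm and signal to noise over triplicate slides.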 The conditions noted are these: PTK2 binding, 635 nm fluorescence, higher = more signal.
In experiment [12] the test system is Fibrinogen (Alexa647-labelled). Briefly: fibrinogen binders on compound microarrays, profiling panel, artefact control for SMM control-protein annotation, biochemical, small-molecule microarray, 635/667 nm fluorescence (AID 1131).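 Further: z-score merges 667 nm fluorescence with per-spot signal-to-noise over triplicate slides.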 The conditions noted are these: fibrinogen-A647 binding fluorescence, higher = more signal.
Experiment [13] concerns the target Follistatin (Homo sapiens) (UniProt P19883). Briefly: follistatin binders on small-molecule microarrays, primary screen, biochemical, small-molecule microarray, 635/667 nm fluorescence (AID 1132). The conditions noted are these: FST binding, 635 nm fluorescence, higher = more signal.
The target of experiment [14] is Fibroblast growth factor 2 (Homo sapiens) (UniProt P09038). In words: FGF2 binders on small-molecule microarrays, primary screen, biochemical, small-molecule microarray, 635/667 nm fluorescence (AID 1133). The conditions noted are these: small-molecule microarray binding, FGF2, fluorescence 635/667; higher = more signal.
Fibroblast growth factor 2 (Homo sapiens), sequence (P09038 whole entry, looked up): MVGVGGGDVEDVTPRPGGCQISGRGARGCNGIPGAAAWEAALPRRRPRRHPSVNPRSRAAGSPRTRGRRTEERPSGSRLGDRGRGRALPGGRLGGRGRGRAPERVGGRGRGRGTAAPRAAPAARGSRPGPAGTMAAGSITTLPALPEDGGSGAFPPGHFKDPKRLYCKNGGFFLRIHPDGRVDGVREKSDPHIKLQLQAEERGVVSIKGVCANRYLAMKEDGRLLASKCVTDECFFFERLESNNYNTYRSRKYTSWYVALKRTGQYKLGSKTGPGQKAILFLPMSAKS
A short description of experiment [15]: mitochondrial membrane potential change in A549 cells, profiling panel, cell-based, JC-1 fluorescence, basal, 24 h, 100 nL (AID 1138).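 Further: A549 lung adenocarcinoma cells under basal conditions with no added stimulus; test concentration not given here.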 The conditions noted are these: higher = more signal.
The test system of another experiment is Lefty1. Briefly: Lefty1 binders on small-molecule microarrays, primary screen, biochemical, small-molecule microarray, 635/667 nm fluorescence (AID 1139). The conditions noted are these: small-molecule microarray binding, fluorescence 635/667; higher = more signal.
Experiment [16] has as its system wheat germ agglutinin (Triticum aestivum), Alexa647-labelled. In words: wheat germ agglutinin binders on compound microarrays, profiling panel, artefact control for SMM control-protein annotation, biochemical, small-molecule microarray, 635/667 nm fluorescence (AID 1140).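 Further: score merges 667 nm feature emission with signal to noise over triplicate slides.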 The conditions noted are these: WGA-A647 binding, 635 nm fluorescence, higher = more signal.
Experiment [17] deals with Luciferin 4-monooxygenase (Photinus pyralis) (UniProt P08659). In words: firefly luciferase enzyme inhibitors, primary screen, biochemical, luminescence, purified enzyme, 2006 set (AID 1141).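 Further: cell-free assay with purified firefly luciferase at 100 ng per well in PBS; test concentration not given here.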 The conditions noted are these: SteadyGlo luminescence, 30 min, higher = more signal, called active from +8 up or from −8 down.
Luciferin 4-monooxygenase (Photinus pyralis), sequence (P08659 whole entry, looked up): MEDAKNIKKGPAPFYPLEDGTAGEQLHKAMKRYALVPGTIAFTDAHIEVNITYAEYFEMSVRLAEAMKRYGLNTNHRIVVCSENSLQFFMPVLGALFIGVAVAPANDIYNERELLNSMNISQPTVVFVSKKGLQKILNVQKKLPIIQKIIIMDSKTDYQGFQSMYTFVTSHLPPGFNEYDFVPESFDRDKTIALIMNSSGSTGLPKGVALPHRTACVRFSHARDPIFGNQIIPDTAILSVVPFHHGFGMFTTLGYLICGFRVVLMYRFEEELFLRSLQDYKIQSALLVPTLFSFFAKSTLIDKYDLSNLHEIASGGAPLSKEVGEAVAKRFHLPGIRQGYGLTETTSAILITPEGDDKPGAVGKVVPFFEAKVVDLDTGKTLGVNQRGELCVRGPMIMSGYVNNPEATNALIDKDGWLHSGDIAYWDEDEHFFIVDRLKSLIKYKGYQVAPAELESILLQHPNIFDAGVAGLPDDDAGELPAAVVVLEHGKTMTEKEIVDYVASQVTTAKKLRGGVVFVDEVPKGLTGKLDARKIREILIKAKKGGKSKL

Each structure is given as a SMILES string. The source made the active and inactive calls.

Follistatin (Homo sapiens), sequence (P19883 whole entry, looked up): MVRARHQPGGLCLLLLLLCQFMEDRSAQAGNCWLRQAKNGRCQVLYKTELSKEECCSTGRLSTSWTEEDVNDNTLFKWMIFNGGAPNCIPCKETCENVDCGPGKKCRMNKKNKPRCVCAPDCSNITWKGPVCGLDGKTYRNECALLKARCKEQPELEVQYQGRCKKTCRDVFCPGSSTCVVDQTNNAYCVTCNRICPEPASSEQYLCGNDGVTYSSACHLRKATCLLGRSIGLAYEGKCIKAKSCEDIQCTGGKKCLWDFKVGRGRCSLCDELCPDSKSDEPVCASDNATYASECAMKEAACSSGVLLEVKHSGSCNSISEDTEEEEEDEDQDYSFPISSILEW
Albumin (Bos taurus), sequence (P02769 whole entry, looked up): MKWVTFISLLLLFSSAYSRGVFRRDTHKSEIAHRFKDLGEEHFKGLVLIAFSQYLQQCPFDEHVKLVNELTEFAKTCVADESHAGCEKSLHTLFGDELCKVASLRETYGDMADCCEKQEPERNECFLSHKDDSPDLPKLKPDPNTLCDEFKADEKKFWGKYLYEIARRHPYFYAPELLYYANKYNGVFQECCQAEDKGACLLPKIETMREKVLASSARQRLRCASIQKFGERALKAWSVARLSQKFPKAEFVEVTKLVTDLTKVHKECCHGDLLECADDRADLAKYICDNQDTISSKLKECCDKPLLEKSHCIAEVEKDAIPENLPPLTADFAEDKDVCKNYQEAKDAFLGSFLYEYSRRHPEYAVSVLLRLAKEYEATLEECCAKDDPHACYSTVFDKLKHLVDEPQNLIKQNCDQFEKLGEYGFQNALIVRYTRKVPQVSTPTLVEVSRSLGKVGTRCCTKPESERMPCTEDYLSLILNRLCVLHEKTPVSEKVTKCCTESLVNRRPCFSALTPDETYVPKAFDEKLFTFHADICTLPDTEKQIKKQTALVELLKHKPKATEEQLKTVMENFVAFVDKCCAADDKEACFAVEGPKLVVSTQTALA
Focal adhesion kinase 1 (Homo sapiens), sequence (Q05397 whole entry, looked up): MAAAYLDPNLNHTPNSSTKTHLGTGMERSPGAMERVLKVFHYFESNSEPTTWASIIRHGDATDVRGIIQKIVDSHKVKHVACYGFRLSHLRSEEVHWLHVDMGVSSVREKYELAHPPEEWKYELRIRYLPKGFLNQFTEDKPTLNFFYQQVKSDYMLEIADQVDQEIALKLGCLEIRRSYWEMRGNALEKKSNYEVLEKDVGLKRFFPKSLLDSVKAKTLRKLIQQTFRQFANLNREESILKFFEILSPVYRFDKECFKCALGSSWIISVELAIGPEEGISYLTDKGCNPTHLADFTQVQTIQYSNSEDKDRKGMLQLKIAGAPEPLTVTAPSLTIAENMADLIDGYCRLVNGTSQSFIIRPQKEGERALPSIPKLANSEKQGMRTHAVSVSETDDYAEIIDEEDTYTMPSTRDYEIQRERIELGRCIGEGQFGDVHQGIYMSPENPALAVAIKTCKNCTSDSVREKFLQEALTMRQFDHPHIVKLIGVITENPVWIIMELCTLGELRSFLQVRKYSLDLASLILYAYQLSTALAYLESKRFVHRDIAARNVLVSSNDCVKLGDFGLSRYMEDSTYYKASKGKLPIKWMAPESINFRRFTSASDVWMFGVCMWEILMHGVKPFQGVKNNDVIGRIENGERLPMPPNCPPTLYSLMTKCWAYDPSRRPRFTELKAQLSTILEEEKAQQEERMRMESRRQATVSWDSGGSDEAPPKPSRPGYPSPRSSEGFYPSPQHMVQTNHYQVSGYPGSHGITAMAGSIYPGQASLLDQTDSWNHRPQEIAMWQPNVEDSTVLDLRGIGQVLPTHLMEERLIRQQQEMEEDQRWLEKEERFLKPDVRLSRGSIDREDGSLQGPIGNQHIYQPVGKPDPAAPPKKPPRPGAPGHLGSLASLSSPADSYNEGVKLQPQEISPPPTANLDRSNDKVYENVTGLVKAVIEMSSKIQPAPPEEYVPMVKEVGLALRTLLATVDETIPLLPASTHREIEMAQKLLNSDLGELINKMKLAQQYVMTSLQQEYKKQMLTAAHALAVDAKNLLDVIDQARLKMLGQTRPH

As to `COC(=O)c1c2oc(c1C(=O)OC)C(=O)N(C)Cc1cn(nn1)C[C@H](Cc1ccccc1)NC(=O)N[C@H](CO)CC2`, the composite z-score with Albumin (Bos taurus) is -0.56; in experiment [2] it was -0.155; in experiment [3] it was -0.18; in experiment [4], -0.41; in [5], -0.69; in [6], -0.161. The composite z-score is -0.947 in the experiment on Sam68 (KHDRBS1); -0.516 in experiment [7]; -1.17 in [8]; -0.0688 in experiment [9]; -1.52 in experiment [10]; -0.27 in experiment [11]. The composite z-score is -1.15 in [12]; -0.0414 in [13]; -0.438 in [14]; 0.244 with Lefty1; -0.272 in experiment [16]. Further, the composite Z-score in experiment [1] was -0.2 (inactive). The values for the z-score in experiment [15] and in experiment [17] were -0.209 and 0.247 (inactive), respectively.
Turning to `C=CCOC(=O)[C@H]1[C@@H]2C(=O)O[C@@H](c3ccccc3)[C@@H](c3ccccc3)N2[C@@H](c2ccc(OCCOC(=O)[C@@H]3C[C@@H]4C(=O)N[C@@H](CCCCNC(C)=O)C(=O)N4[C@@H]3c3ccc(O)cc3)cc2)[C@]12C(=O)Nc1ccc(I)cc12`, the composite z-score is -0.689 with Albumin (Bos taurus); 0.108 in experiment [2]; 0.0083 in experiment [3]; 0.631 in experiment [4]; 1.69 in experiment [5]; 0.719 in experiment [6]. In addition, the composite z-score amounted to 1.29 with Sam68 (KHDRBS1); 1.01 in experiment [7]; 0.764 in [8]; 1.66 in experiment [9]; 1.21 in experiment [10]; 0.736 in [11]. The composite z-score in experiment [12] turned out to be 0.468; in [13], 1.32; in experiment [14], 1.49; in the experiment on Lefty1, 0.752; in experiment [16], 0.0621. In addition, in experiment [1], the composite Z-score was 1.53 (inactive). For the same compound, the results for the z-score in [15] and in [17] were -1.38 and -0.875 (inactive), respectively.
Regarding `COc1ccccc1CN1C(=O)c2ccccc2[C@](Cc2ccccc2I)(C(=O)NCC(F)(F)F)[C@@H]1c1ccc(CO)cc1`, the composite z-score with Albumin (Bos taurus) was 0.832; in [2], 0.073; in [3], -0.057; in [4] it was 0.824; in [5], 1.95; in [6], 0.311. Further, the composite z-score was 1.29 in the experiment on Sam68 (KHDRBS1); -1.12 in experiment [7]; 1.15 in [8]; 2.25 in experiment [9]; 1.24 in experiment [10]; 0.473 in [11]. The composite z-score in experiment [12] worked out at 0.74; in experiment [13], 1.26; in [14], 0.342; in the experiment with Lefty1 it was 0.168; in experiment [16], 0.887. Further, the composite Z-score in [1] is -0.46 (inactive). In addition, the results for the z-score in [15] and in experiment [17] were -0.878 and 0.347 (inactive), respectively.
`COC(=O)c1nc2oc1CC[C@@H](CO)NC(=O)N(C)Cc1cnnn1C[C@H](Cc1ccccc1)NC2=O`: the composite z-score with Albumin (Bos taurus) was 0.771; in experiment [2] it was -0.182; in experiment [3], -0.167; in [4], 0.853; in experiment [5] it was 0.205; in experiment [6], 0.321. For the same compound, the composite z-score in the experiment on Sam68 (KHDRBS1) is -0.0671; in [7], -0.873; in experiment [8], -0.343; in experiment [9] it was -0.0727; in [10] it was -0.405; in experiment [11], -0.302. In addition, the composite z-score was 0.779 in experiment [12]; -0.701 in experiment [13]; -0.403 in experiment [14]; -0.281 in the experiment with Lefty1; 1.03 in experiment [16]. Moreover, the composite Z-score in experiment [1] is 0.15 (inactive). In addition, the z-score was 0.9 in experiment [15] and 0.782 (inactive) in experiment [17].
Take `C=CC[C@]1(C(=O)O)COC(c2ccc(OCCCO)cc2)=N1`: the composite z-score with Albumin (Bos taurus) is 0.157; in experiment [2], -0.0967; in [3] it was -0.222; in experiment [4], 0.969; in [5], 1.14; in experiment [6] it was 0.308. The composite z-score was 0.343 in the experiment with Sam68 (KHDRBS1); 0.422 in experiment [7]; -0.427 in experiment [8]; 1.53 in experiment [9]; 0.205 in experiment [10]; -0.0931 in experiment [11]. Besides, the composite z-score in experiment [12] is 0.219; in experiment [13] it was 0.372; in experiment [14] it was -0.105; in the experiment with Lefty1 it was 0.378; in experiment [16] it was 0.342. Further, the composite Z-score in [1] is 0.0512 (inactive). The z-score was 0.0454 in [15] and -0.497 (inactive) in [17].

The values above are taken from PubChem BioAssay.
